Screening data (PubChem)
In the library only some 7.9% were active in any assay of this set; here they are far more common.
LASV entry inh: inhibitors of Lassa virus binding or cell entry | Lassa virus pseudotype entry inhibition, cell reporter | Potency, µM (doses to about 37.9 µM), for inactives: top-dose activity change, negative = inhibition, usual class: inhibitors | 300,000 compounds, 1.2% hits | AID 540256; calls by dose curve; tested in HEK293 cells; further: potency means the concentration at half of the fitted maximal effect; nearly all actives have a fitted effect of over 50% in size
HCV inh: HCV inhibition | Huh7.5.1 HCVcc-Cre infection, luciferase reporter, 44 h | AID 651820 | Potency, µM (highest dose often 41.8 µM), for inactives: top-dose activity change, negative = inhibition, usual class: inhibitors | 340,000 compounds, 3.4% hits; active means well fitted inhibition curve with a large enough effect; inconclusive means small, poorly fitted or top-dose-only effect, or another doubt; inactive means no such curve, though single readings can be large or run the other way; further: potency means the concentration at half of the fitted maximal effect
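HCVcc-Cre virus at an moi near 0.5 was added right after compound to cells cultured 4 h from seeding (1,000 cells/well). Luciferase activity was determined 44 h later, 15 min after substrate addition at RT.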
MARV entry inh: inhibitors of Marburg virus binding or cell entry; Marburg virus pseudotyped entry inhibition, cell reporter; Potency, µM (top dose mostly 37.8 µM), without a hit: top-dose activity change, negative = inhibition, most hits filed as inhibitors; 300,000 compounds, 1.8% hits; AID 540276; calls by dose curve; tested in HEK293 cells; further: potency means the concentration at half of the fitted maximal effect
HCMV inh: human cytomegalovirus inhibition. 410,000 compounds, 4.5% hits. HFF cells, HCMV-luciferase reporter, 72 h; hits give low values. AID 1259415. activity change, negative = inhibition, % at 57.5 µM; in the data active means activity change below about -60%; inconclusive means no clear call, values can overlap the other calls; inactive means above about -39%
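Two compound doses tested in HFFs infected with HCMV-luciferase, MOI 1 PFU/cell, 72 h at 37C. Lysate luminescence read with OneGlo; data normalized against buffer-only and 10uM Salinomycin inhibitor controls.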
FMDV inh: antivirals against foot and mouth disease virus | Potency, µM (highest dose often 57.9 µM), for the others: at the top dose activity change, negative = inhibition, actives largely listed as inhibitors | FMDV antiviral cell-based qHTS | 410,000 compounds, 1.2% hits; calls by dose curve; tested in HEK293T cells; further: read-out not given here; potency means the concentration at half of the fitted maximal effect; nearly all actives have a fitted effect of over 45% in size
Active calls of the source: *; ? = inconclusive; . = no result shown; ! = a repeat was not active; [ ] = remark or other dose. On the % scale 0 is the no-effect control and ±100 the full control effect.

SMILES | LASV entry inh | HCV inh | MARV entry inh | HCMV inh | FMDV inh
O=C(/C=C\c1cccs1)c1c(O)ccc2ccc(=O)oc12 | ? | -7% | -9% | -62* | -24%
CCC(C)c1ccc(NC(=O)C2CCN(c3ccc(C(F)(F)F)cn3)CC2)cc1 (stereo not given) | -5% | -13% | -11% | -60* | ?
O=C(/C=C\c1ccccc1)NC1CC(=O)N(c2ccccc2)C1 (stereo not given) | 3%[46.1 µM] | . | . | 37 | -12%
CCOC(=O)c1c(-c2ccccc2)csc1NC(=O)c1nc(SCC)ncc1Cl | 25%[46.1 µM] | . | ? | 6 | -19%
CN1CCN(c2nc(N3CCN(c4ccccc4)CC3)ncc2F)CC1 | -17% | 6.3µM* | ? | -29 | .
c1cnc(N2CCN(c3ncc4c(n3)CCNC4)CC2)nc1 | -3%[46.1 µM] | . | 2%[46.1 µM] | 16 | -12%
Cc1[nH]n(C2=NCCS2)c(=O)c1N=Nc1ccccc1 | 0% | -6% | 10%[46.1 µM] | -61* | 33%
COc1ccc(CCNC(=O)CCCCn2c(=O)c3ccccc3n(CC(=O)Nc3ccc(C)cc3C)c2=O)cc1OC | 1%[46.1 µM] | . | ? | -9 | -14%
N#CC1=C2SCC(O)(c3ccccc3)N2C(=O)CC1c1ccccc1F (stereo not given) | ? | ? | ? | 59 | ?
CC(=NNC(=O)c1ccncc1)c1ccc(O)cc1O | ? | 11µM* | ? | -37 | 10%
Cc1ccc(-c2nnc(N3CCC(C)CC3)c3ccccc23)cc1C | 3% | ? | -26%[46.1 µM] | -27 | 20µM*
CCOc1ccc(N2CC(NC(=O)CCc3ccccc3)CC2=O)cc1 (stereo not given) | 0%[46.1 µM] | . | . | -7 | -13%
Cc1cc(C)c(OCC(=O)NCC2COc3ccccc3O2)c(C)c1 (stereo not given) | -2% | 1% | 3.5µM* | 70 | -5%
CCc1ccc(-n2c(=O)c3c4c(sc3n(Cc3ccc(F)cc3)c2=O)CCCC4)cc1 | 17%[46.1 µM] | . | 18%[46.1 µM] | 14 | -14%
Cc1cccn2c(=O)c3cc(C(N)=S)c(=N)n(CCCN4CCOCC4)c3nc12 | . | ? | . | -64* | ?
CCN(CC)c1ccc(/C=C2/SC(=O)N(C(C)C)C2=O)o1 | ? | ? | ? | -86* | 11%
Cc1cc(C(=O)NCCCN2CCN(c3cc(Cl)ccc3C)CC2)n(-c2ccccc2)n1 | . | ? | 6% | 0 | ?
CCc1nnc(NC(=O)c2ccc(S(=O)(=O)N(CC(C)C)CC(C)C)cc2)o1 | ? | 10% | ? | -9 | 6%
Cc1cccc2c1nc(-c1ccccc1)n1cnnc21 | 0% | -2% | 14% | -69* | ?
COc1ccc(CCNC(=O)C(=O)NCC2OCCN2S(=O)(=O)c2ccc3c(c2)OCCO3)cc1OC (stereo not given) | -23% | ? | ? | -16 | -12%
O/C=c1\ccc2cccc3nc(C(F)(F)F)nc1c23 | -3% | ? | ? | -26 | 13µM*
COc1ccccc1C(=O)Nc1nc2ccccc2[nH]1 | ? | -4% | ? | -76* | 1µM*
Cc1ccc(Sc2ncnc3onc(C)c23)c(C)c1 | . | -4% | . | 15 | -28%
Cc1ccc(NC(=O)CC(=O)c2ccc([N+](=O)[O-])cc2)cc1S(=O)(=O)Nc1cccc(Cl)c1 | ? | 10µM* | ? | ? | -20%
CCCCCN1N=C(C)CC1=O | 2µM* | -5% | -13%[46.1 µM] | -36 | 1%
SMILES | LASV entry inh | HCV inh | MARV entry inh | HCMV inh | FMDV inh
CCN(CC)CCNC(=O)c1c(C)oc2ncn(C)c(=O)c12 | 14%[46.1 µM] | . | . | 19 | -8%
Cc1nn(-c2ccc(N3CCCC3)nn2)c(C)c1CCC(=O)N1CCN(c2ccc(F)cc2)CC1 | -5%[46.1 µM] | . | . | -39 | 0%
CC1CCN(CC2CCN(C(=O)Nc3ccc(Br)cc3F)CC2)CC1 | 20%[46.1 µM] | . | . | -23 | -11%
COC(=O)c1ccccc1-c1cc(C)cc2c1OC(CNC(=O)c1cnc(C)cn1)C2 (stereo not given) | . | . | . | . | 15%
COc1ccc(Cl)cc1NC(=O)Cn1cnc2sc(C)c(S(=O)(=O)N3CCN(c4ccccc4OC)CC3)c2c1=O | 3%[46.1 µM] | . | 20%[46.1 µM] | 15 | -8%
COc1cc(C=NNc2ncnc3c2cnn3-c2ccccc2)ccc1O | 16µM* | . | . | . | .
CC1CCc2[nH]c3ccc(C(=O)N(C)CC(=O)Nc4ccccc4C(F)(F)F)cc3c2C1 (stereo not given) | ? | -22% | ? | -88* | -3%
Cc1ccc(CNC(=O)c2cc3c(=O)n(Cc4cccnc4)ccc3nc2C)cc1 | -13%[46.1 µM] | . | . | -15 | -16%
CCCC(=O)NC(c1ccco1)c1cc([N+](=O)[O-])c2cccnc2c1O (stereo not given) | ? | -5% | ? | -64* | -30%
N.N.O=C(O)C1(C(=O)O)CCC1.[Pt] | . | . | ? | . | -12%
Cc1ccc2ccc3cccnc3c2n1 | ? | ? | ? | -78* | 10%
CN(c1ccccc1)S(=O)(=O)c1ccc(Cl)c(C(=O)NC2=NCCS2)c1 | . | ? | . | -101* | -21%
Cc1cc(C(=O)CSc2nc3ccccc3o2)c(C)n1CC1CCCO1 (stereo not given) | ? | ? | ? | -70* | ?
Cc1cc(C)c2cc(C#N)c(N3CCCN(S(=O)(=O)c4ccccc4)CC3)nc2c1 | -4% | -1% | 0% | . | .
Cc1cccc(C)c1OCC(=O)OC/C(O)=C(\C#N)c1nc2ccccc2[nH]1 | 4% | 25% | 4% | ? | -8%
O=Cc1c(Sc2ccccn2)nc2ccccn2c1=O | -18% | 35µM* | 1% | 149 | ?
COc1cc2ccccc2ccc1=NO | -5%[46.1 µM] | ? | 2%[46.1 µM] | -68* | 2%
COc1ccccc1CN1CCCC(n2cc(C(=O)N3CCCC3)nn2)C1 (stereo not given) | . | . | . | . | -18%
